Laboratory results reported in article PMC4336329 (PLoS ONE, 2015).
The campaign covered roughly 310,000 compounds. About 14,000 (4.5%) showed an effect of 50% or more. Effects have a minus sign here. Shown is part of a subset that was picked to be rich in strong results.

These compounds were tested against human ether-à-go-go-related gene (hERG) potassium channel (human, UniProt Q12809) (assay: primary screen, population patch clamp on CHO cells stably expressing hERG; higher = less effect of the substance).
Sequence of human ether-à-go-go-related gene (hERG) potassium channel (Q12809 whole entry, looked up): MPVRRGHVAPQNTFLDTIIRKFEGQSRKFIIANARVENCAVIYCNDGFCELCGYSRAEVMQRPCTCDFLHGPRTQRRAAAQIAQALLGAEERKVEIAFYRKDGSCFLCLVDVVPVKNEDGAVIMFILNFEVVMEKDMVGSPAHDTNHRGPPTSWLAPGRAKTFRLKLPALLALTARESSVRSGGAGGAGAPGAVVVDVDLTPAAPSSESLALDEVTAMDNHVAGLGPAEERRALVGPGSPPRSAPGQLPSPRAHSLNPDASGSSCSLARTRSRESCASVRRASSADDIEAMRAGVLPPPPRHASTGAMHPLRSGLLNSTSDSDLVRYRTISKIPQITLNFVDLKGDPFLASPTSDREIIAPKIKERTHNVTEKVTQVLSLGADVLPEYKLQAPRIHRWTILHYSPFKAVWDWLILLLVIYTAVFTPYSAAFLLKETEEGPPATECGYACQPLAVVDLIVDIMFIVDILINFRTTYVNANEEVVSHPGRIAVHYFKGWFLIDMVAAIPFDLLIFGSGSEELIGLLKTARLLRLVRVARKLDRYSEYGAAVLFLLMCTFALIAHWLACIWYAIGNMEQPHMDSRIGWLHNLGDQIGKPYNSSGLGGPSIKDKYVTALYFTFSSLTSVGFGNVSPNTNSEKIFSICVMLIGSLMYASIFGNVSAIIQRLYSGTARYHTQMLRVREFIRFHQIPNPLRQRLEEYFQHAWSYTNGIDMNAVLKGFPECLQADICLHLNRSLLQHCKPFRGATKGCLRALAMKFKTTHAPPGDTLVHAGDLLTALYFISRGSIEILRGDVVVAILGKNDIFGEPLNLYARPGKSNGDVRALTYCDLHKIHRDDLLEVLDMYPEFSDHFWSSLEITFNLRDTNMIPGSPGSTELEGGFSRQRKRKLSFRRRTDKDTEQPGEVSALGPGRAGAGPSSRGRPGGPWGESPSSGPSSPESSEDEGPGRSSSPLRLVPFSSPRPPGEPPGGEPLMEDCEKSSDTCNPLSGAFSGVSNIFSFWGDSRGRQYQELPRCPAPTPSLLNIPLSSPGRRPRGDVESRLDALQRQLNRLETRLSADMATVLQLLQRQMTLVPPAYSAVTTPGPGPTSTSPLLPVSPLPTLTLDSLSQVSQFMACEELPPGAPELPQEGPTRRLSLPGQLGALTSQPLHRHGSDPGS
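Also: peak tail current of the secondary pulse compared with the same well before compound.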

Question: Which “hERG current change (%, negative = inhibition) at 10uM” value does the source give for `CSc1nnc2c(n1)OC(c1cccn1C)N(C(C)=O)c1ccccc1-2` (centres unmarked) here?
Answer: -10.1%

Question: `O=C(NC1CCCCC1)C1CCCN(S(=O)(=O)c2cccs2)C1` (centres unmarked) was tested. Which “hERG current change (%, negative = inhibition) at 10uM” value did it give?
Answer: 11.3%

Question: How did the “hERG current change (%, negative = inhibition) at 10uM” value turn out when `O=C(COc1ccc(Cl)cc1)NCCSCc1cccc(Cl)c1` was run?
Answer: -13.5%

Question: For `COc1ccc2c(c1)[nH]c1c(N3CCN(Cc4ccc5c(c4)OCO5)CC3)ncnc12`, which “hERG current change (%, negative = inhibition) at 10uM” value is on record?
Answer: -74%

Question: With `COc1cc2cc(C(=O)N3CCN(Cc4ccc5c(c4)OCO5)CC3)c(=O)oc2cc1OC` as the compound, how does the “hERG current change (%, negative = inhibition) at 10uM” value read?
Answer: -0.572%

Question: `CCCCCC(=O)N1CC2(CC(c3cccc(NC(=O)COc4ccc(Cl)cc4)c3)=NO2)C[C@@H]1C(N)=O` (some centres unmarked) was tested. Which “hERG current change (%, negative = inhibition) at 10uM” value did it give?
Answer: -77%

Question: With `O=C(c1ccccc1)c1ccc(OC(=O)N2CCCC2)cc1` as the compound, how does the “hERG current change (%, negative = inhibition) at 10uM” value read?
Answer: -11%

Question: How did the “hERG current change (%, negative = inhibition) at 10uM” value turn out when `Oc1ccc(CN2CCc3ccccc3C2)c2cccnc12` was run?
Answer: -48.8%

Question: `Cc1ccc(NC(=O)C(C)Sc2nnc(C)n2C2CC2)cc1S(=O)(=O)N1CCOCC1` (centres unmarked) was tested. Which “hERG current change (%, negative = inhibition) at 10uM” value did it give?
Answer: -13.9%

Question: How did the “hERG current change (%, negative = inhibition) at 10uM” value turn out when `CCCCOCCCn1c(-c2ccco2)nc2nc3ccccc3nc21` was run?
Answer: -55.9%

Question: `CCN(CCN1CCCC1)C(=O)C1CCC(=O)N(CCCN2CCOCC2)C1` (centres unmarked) was tested. Which “hERG current change (%, negative = inhibition) at 10uM” value did it give?
Answer: 12.8%

Question: Which “hERG current change (%, negative = inhibition) at 10uM” value does the source give for `COc1cc(Cl)c(C)cc1NC(=O)CSc1ccccc1` here?
Answer: 5.58%

Question: Which “hERG current change (%, negative = inhibition) at 10uM” value does the source give for `Cc1ccccc1N1CCN(C2CCCN(C(=O)c3ccc(Cl)s3)C2)CC1` (centres unmarked) here?
Answer: -46.8%

Question: How did the “hERG current change (%, negative = inhibition) at 10uM” value turn out when `CN(C)CCN(C)Cc1c2ccccc2c(CN(C)CCN(C)C)c2ccccc12` was run?
Answer: 0.802%

Question: `O=C(C1CCN(Cc2nc(-c3ccc(Cl)cc3)no2)CC1)N1CCOCC1` was tested. Which “hERG current change (%, negative = inhibition) at 10uM” value did it give?
Answer: -61.9%

Question: For `C/C(=N/NC(N)=S)c1ccc(Br)s1`, which “hERG current change (%, negative = inhibition) at 10uM” value is on record?
Answer: 16.8%

Question: For `O=S(=O)(Nc1ccc2c(c1)OCO2)c1ccc(Br)s1`, which “hERG current change (%, negative = inhibition) at 10uM” value is on record?
Answer: -18.1%

Question: How did the “hERG current change (%, negative = inhibition) at 10uM” value turn out when `COc1ccc(N2CCN(Cc3nc4c(c(=O)n(C)c(=O)n4C)n3Cc3cccc(C)c3)CC2)cc1` was run?
Answer: -52.3%

Question: `O=C(COc1ccc(S(=O)(=O)NC2CCCCC2)cc1)NCCC1=CCCCC1` was tested. Which “hERG current change (%, negative = inhibition) at 10uM” value did it give?
Answer: 2.33%

Question: For `Cn1c2ccccc2c(=O)c2cc(C#Cc3ccccn3)ccc21`, which “hERG current change (%, negative = inhibition) at 10uM” value is on record?
Answer: -0.776%

Question: For `Cc1ccc(C(NC(=O)c2cccc(S(=O)(=O)N3CCN(C)CC3)c2)c2ccccc2)cc1` (centres unmarked), which “hERG current change (%, negative = inhibition) at 10uM” value is on record?
Answer: -61.8%

Question: How did the “hERG current change (%, negative = inhibition) at 10uM” value turn out when `COc1cccc(CNC(=O)CCC2CCCN(C(=O)c3ccoc3C)C2)c1` (centres unmarked) was run?
Answer: 5.6%

Question: How did the “hERG current change (%, negative = inhibition) at 10uM” value turn out when `CCCn1nnc(NC(=O)c2cccc(OCC(C)C)c2)n1` was run?
Answer: -3.93%

Question: For `COC(=O)c1ccc(CNC(=O)COC(=O)c2cc(Cl)nc(Cl)c2)cc1`, which “hERG current change (%, negative = inhibition) at 10uM” value is on record?
Answer: 8.69%

Question: With `O=C(CCCCCN1C(=O)c2cccc3cccc(c23)C1=O)NCCCO` as the compound, how does the “hERG current change (%, negative = inhibition) at 10uM” value read?
Answer: -1.71%

Question: `CS(=O)(=O)N(Cc1ccccc1)c1ccc(C(=O)Nc2ccccc2Sc2ccccc2)cc1` was tested. Which “hERG current change (%, negative = inhibition) at 10uM” value did it give?
Answer: 1.8%

Question: Which “hERG current change (%, negative = inhibition) at 10uM” value does the source give for `CN1CCN(C(=O)Nc2ccc3c(c2)N(C)C(=O)c2ccccc2S3)CC1` here?
Answer: 8.57%

Question: For `OCC1(Cc2ccccc2C(F)(F)F)CCN(Cc2cccc3cnccc23)CC1`, which “hERG current change (%, negative = inhibition) at 10uM” value is on record?
Answer: -11%

Question: Which “hERG current change (%, negative = inhibition) at 10uM” value does the source give for `CCN1CCN(Cc2ccc(NC(=O)c3cc(NC(=O)c4cc(C)on4)cc(OC)c3)cc2C(F)(F)F)CC1.O=C(O)C(F)(F)F` here?
Answer: -28.7%

Question: Which “hERG current change (%, negative = inhibition) at 10uM” value does the source give for `CCOc1ccccc1N1CCN(C(=O)c2csc(C)c2CC)CC1` here?
Answer: -8.41%

Question: `CCOC(=O)Cn1c(=O)n(CC(=O)OCC)c2ccccc21` was tested. Which “hERG current change (%, negative = inhibition) at 10uM” value did it give?
Answer: 12.3%

Question: `Cc1ccc(-c2csc(N(CCCN(C)C)C(=O)c3ccco3)n2)cc1.Cl` was tested. Which “hERG current change (%, negative = inhibition) at 10uM” value did it give?
Answer: -74.8%

Question: How did the “hERG current change (%, negative = inhibition) at 10uM” value turn out when `CCC(C)C(=O)Nc1nnc(SCC(=O)Nc2ccccc2F)s1` (centres unmarked) was run?
Answer: 10.1%

Question: For `O=C(CN1C(=O)NC(Cc2c[nH]c3ccccc23)C1=O)Nc1ccc(F)c(F)c1F` (centres unmarked), which “hERG current change (%, negative = inhibition) at 10uM” value is on record?
Answer: -5.36%

Question: How did the “hERG current change (%, negative = inhibition) at 10uM” value turn out when `CCN1/C(=C/c2ccc3ccc(C)cc3[n+]2CC)Sc2ccccc21.[I-]` was run?
Answer: -81.1%

Question: Which “hERG current change (%, negative = inhibition) at 10uM” value does the source give for `Nc1nnc(SCC(=O)Nc2cccc(S(=O)(=O)N3CCCCC3)c2)s1` here?
Answer: -12.8%

Question: With `S=C(NCc1ccccc1)N1CCN(Cc2ccc3c(c2)OCO3)CC1` as the compound, how does the “hERG current change (%, negative = inhibition) at 10uM” value read?
Answer: -16.7%

Question: `CC(=O)Nc1ccc(N2CCN(c3ccc(C(F)(F)F)cn3)CC2)nc1` was tested. Which “hERG current change (%, negative = inhibition) at 10uM” value did it give?
Answer: -3.49%

Question: Which “hERG current change (%, negative = inhibition) at 10uM” value does the source give for `S=C1NCCOCCOCCNC(=S)N2CCOCCOCCN1CCOCCOCC2` here?
Answer: 5.22%

Question: With `Cc1cc(C)cc(OCC(=O)Nc2ccc(N3CCN(C(=O)c4ccco4)CC3)cc2)c1` as the compound, how does the “hERG current change (%, negative = inhibition) at 10uM” value read?
Answer: -45.8%

Question: For `O=C(c1cccnc1)N1CCN(S(=O)(=O)c2ccc3ccccc3c2)CC1`, which “hERG current change (%, negative = inhibition) at 10uM” value is on record?
Answer: -34.9%

Question: How did the “hERG current change (%, negative = inhibition) at 10uM” value turn out when `O=C(CN1C(=O)CC(c2ccco2)Sc2ccccc21)NCc1ccc2c(c1)OCO2` (centres unmarked) was run?
Answer: -37.1%

Question: For `N#Cc1ccc(-c2ccc(OCC(O)CN3CCCCC3)cc2)cc1` (centres unmarked), which “hERG current change (%, negative = inhibition) at 10uM” value is on record?
Answer: -80.7%

Question: Which “hERG current change (%, negative = inhibition) at 10uM” value does the source give for `CC(C)(C)n1nnnc1C(c1ccc2ncccc2c1)N1CCC(O)CC1` (centres unmarked) here?
Answer: 12.4%

Question: How did the “hERG current change (%, negative = inhibition) at 10uM” value turn out when `CN(C)CC#CCOC(c1ccccc1)c1ccccc1.Cl` was run?
Answer: -16.1%

Question: `NC(=O)COc1ccc(C(=O)NCC2(N3CCOCC3)CCCCC2)cc1` was tested. Which “hERG current change (%, negative = inhibition) at 10uM” value did it give?
Answer: 6.98%

Question: For `CN(C1CCS(=O)(=O)C1)S(=O)(=O)c1cccs1` (centres unmarked), which “hERG current change (%, negative = inhibition) at 10uM” value is on record?
Answer: -51.6%
